# Tau FP inhib: tau fibrillization inhibition (FP). K18 P301L tau heparin fibrillization, Alexa594 FP, 6 h. Potency, µM (series often up to 57.7 µM), for the others: at the highest dose activity, negative = inhibition, hits mostly inhibitors. 280,000 tested, 0.39% active. AID 1468; also: nearly all actives have a fitted effect of over 55% in size
# Target sequence (P10636 561-689 P618L limits assumed): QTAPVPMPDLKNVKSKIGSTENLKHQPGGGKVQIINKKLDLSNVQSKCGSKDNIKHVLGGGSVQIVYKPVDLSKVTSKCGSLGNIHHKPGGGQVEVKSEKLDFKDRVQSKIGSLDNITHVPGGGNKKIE
#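 Read-out: fluorescence polarization of Alexa 594-labeled tau (0.24 uM), 555 nm excitation, 632 nm emission. Mixtures held 15 uM unlabeled K18 P301L, compound and 20 uM heparin, pH 7 acetate buffer, incubated 6 hr at 37 C.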
# TexasRed fluor: alters Texas Red total fluorescence, flagging assay interference | TRb/SRC2 Texas Red total fluorescence interference | Potency, µM (doses to about 106 µM), for inactives: at the top dose fluorescence change, negative = quenching | 280,000 tested, 0.29% active | AID 1479; active = well fitted curve in either direction with a large enough effect; inconclusive = small, poorly fitted or top-dose-only effect
#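 Human TRβ ligand-binding domain (0.6 uM) and Texas Red SRC2 peptide (20 nM) in Tris buffer with 1 uM T3 and 5% DMSO were incubated with pinned compound for 5 hr at ambient temperature. Total fluorescence was computed as S + 2P (555/632 nm).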
# Tau fibril ThT: inhibitors of human tau fibril formation, thioflavin T binding | P10636 | recombinant tau K18 P301L, heparin-induced fibrillization, ThT fluorescence | Potency, µM (series often up to 57.4 µM), inactives show at the top dose activity, negative = inhibition, usual class: inhibitors | 270,000 tested, 2.1% active; also: nearly all actives have a fitted effect of over 55% in size
#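 Aggregation was driven by heparin (20 uM final) acting on recombinant tau […] bearing P301L in 100 mM sodium acetate pH 7; fibrils were detected with Thioflavin T.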
# Tau fluor cs: counter-screen for tau fibril formation inhibitors | tau K18 P301L Alexa594 fluorescence, heparin fibrillization | Potency, µM (doses to about 57.7 µM), without a hit: at the top dose activity change, negative = decrease | 280,000 tested, 0.93% active | AID 1463; also: nearly all actives have a fitted effect of over 55% in size
#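 Human tau K18 P301L (15 uM unlabeled, 0.24 uM Alexa 594-labeled) in 100 mM sodium acetate pH 7 with 20 uM heparin, 6 hr at 37 C. ThT 30 uM added, 1 hr ambient; Alexa 594 FP and total fluorescence read at 555/632 nm.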
# TRb SRC2 PPI: inhibitors of human thyroid hormone receptor beta-SRC2 interaction. P10828. TRbeta-SRC2 peptide binding, fluorescence polarization; receptor liganded with 1 µM T3. Potency, µM (highest dose often 106 µM), inactives show top-dose activity change, negative = inhibition, actives largely listed as inhibitors. 280,000 tested, 0.065% active. AID 1469;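 also: plate controls were bound peptide for no effect and peptide without receptor for full effect; nearly all actives have a fitted effect of over 50% in size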
# Target sequence (P10828 whole entry, looked up): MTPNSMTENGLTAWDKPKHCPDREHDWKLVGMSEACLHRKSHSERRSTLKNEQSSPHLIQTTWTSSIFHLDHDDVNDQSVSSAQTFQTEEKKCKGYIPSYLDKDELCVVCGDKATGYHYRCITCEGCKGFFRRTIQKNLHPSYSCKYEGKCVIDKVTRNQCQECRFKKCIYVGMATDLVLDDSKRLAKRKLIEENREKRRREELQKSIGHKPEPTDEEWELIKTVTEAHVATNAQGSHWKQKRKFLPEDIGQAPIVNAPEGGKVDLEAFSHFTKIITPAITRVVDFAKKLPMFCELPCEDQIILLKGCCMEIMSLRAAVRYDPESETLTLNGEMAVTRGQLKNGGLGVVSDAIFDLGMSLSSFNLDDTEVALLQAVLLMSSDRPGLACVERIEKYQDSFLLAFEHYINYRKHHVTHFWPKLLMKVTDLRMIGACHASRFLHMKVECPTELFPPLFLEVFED
#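 Quantitative HTS by FP: 0.6 uM TRb LBD, 20 nM labeled SRC2 20-mer, 1 uM T3, 5% DMSO; 5 hr ambient incubation; % activity per concentration and potencies from concentration series.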
# An asterisk follows results filed as active; u = inconclusive; x = not tested or not shown; [ ] = dose if it differs, or a comment. In the library only some 3.1% were active in any assay of this set; here they are far more common. Unless noted, calls follow the shape of the dose curve; as a rule, active = well fitted curve in the direction sought with a large enough effect; inconclusive = small, poorly fitted or top-dose-only effect, or another doubt; inactive = no such curve, though single readings can be large; an effect the other way counts as inactive or inconclusive. Unless noted, % is scaled to controls: 0 for no effect and ±100 for the full control effect; potency is read from the fitted curve at half-maximal effect.
SMILES,Tau FP inhib,TexasRed fluor,Tau fibril ThT,Tau fluor cs,TRb SRC2 PPI
O=C1CCCC2=C1C1(O)C(=O)c3ccccc3C1(O)O2 (configuration not stated),u,1%,3.5µM*,-15%,-29%
COc1ccc(NC(=O)CN(C)S(=O)(=O)c2ccc3[nH]c4c(c3c2)CCCC4)cc1Cl,5%,-15%,-9%,14µM*[quencher],8%
O=C(Cn1nc(-c2ccccc2)nc(Cc2ccccc2)c1=O)Nc1ccc(Cl)cc1,-9%,-2%,9%,3%,-1%
COc1ccc(-c2csc(NC(=O)c3ccccc3NS(=O)(=O)c3ccc(F)c(F)c3)n2)cc1,u,-19%,22µM*,u,11%
O=c1cc(-c2ccccc2O)oc2c(O)c(O)ccc12,13µM*,-9%,11µM*,u,3%
CCN(CC)S(=O)(=O)c1ccc(N/N=C/c2ccccc2OCC(=O)O)c([N+](=O)[O-])c1,11%,-9%,u,-15%,0%
CCN(CC)C(=O)COC(=O)c1cc(-c2ccco2)nc2ccccc12,-8%,35µM*[quencher],u,-12%,1%
CCCCCCC(=O)Nc1ccc(Br)cn1,0%,0%,x,5%,4%
CCN(C(=O)c1coc(=O)c(Br)c1)c1ccc2c(c1)OCO2,u,0%,22µM*,u,-8%
Nc1[nH]n(-c2ccccc2)c(=O)c1N=Nc1ccc2ncsc2c1,u,-16%,2.2µM*,5µM*[quencher],2%
COc1ccc(Cl)cc1NC(=O)c1c(NCc2ccc(C)o2)sc2c1CCC(C)C2 (configuration not stated),3%,-1%,-2%,-9%,1%
O=C(Nc1ccc(Cl)cc1)Nc1ccc(Cl)c(Cl)c1,x,0%[201 µM],x,x,-1%[201 µM]
OC[C@@H]1[C@@H](c2ccc(F)cc2)C(c2ccc(F)cc2)=NN1c1ccccc1,-1%[81.3 µM],-4%,u,28µM*[quencher],1%
O=C(O)CC/C(=C\c1ccc(N2CCOCC2)c([N+](=O)[O-])c1)c1nc2ccccc2s1,-3%,-3%,7.9µM*,-12%,2%
Cc1ccc2c(c1)N(C(=O)N1CCC(C(=O)NC3CCCCCC3)CC1)CC(C)O2 (configuration not stated),8%,3%,u,10µM*[quencher],-2%
[O-]/C(=C(\C(=S)Nc1cccc2ccccc12)[n+]1ccccc1)c1ccc(OC(F)F)cc1,-9%,-1%,u,-27%,3%
COC(=O)c1cnc(Oc2ccc(NC(=O)NC(=O)c3ccccc3Cl)cc2)cc1C(F)(F)F,-3%,0%,-7%,-1%,13%
CSC1=C(C#N)C(c2ccccc2Cl)C2=C(N1)c1ccccc1C2=O (configuration not stated),u,1%,28µM*,u,5%
O=C1NC(=O)c2cc(Nc3ccccc3)c(Nc3ccccc3)cc21,0%,-5%,14µM*,14µM*[quencher],-4%
Cc1cc(Nc2cccc(Cl)c2)nc2ccc(NC(=O)c3cccc(N(C)C)c3)cc12,-8%,9%,u,4.5µM*[quencher],9%
CCSc1ncc(Cl)c(C(=O)N(Cc2ccc(C(C)(C)C)cc2)C2CCS(=O)(=O)C2)n1 (configuration not stated),7%,u,-15%,-22%,6%
[O-][n+]1ccccc1SSc1cccc[n+]1[O-],x,0%,x,x,8%
CCOc1ccccc1C(=O)NCC(c1ccc(N(C)C)cc1)N1CCc2ccccc21 (configuration not stated),-1%,-2%,u,-20%,0%
O=C(c1ccccc1Cl)N1CCN(CCc2ccccn2)CC1,5%,u,4%,5%,4%
Cc1[nH]c2ccccc2c1Cc1nnc(SCc2ccccc2)o1,u,-2%,u,18µM*[quencher],5%
SMILES,Tau FP inhib,TexasRed fluor,Tau fibril ThT,Tau fluor cs,TRb SRC2 PPI
CCc1nn(CC(=O)Nc2c(C)cc(C)cc2C)c(=O)c2cc3sccc3n12,8%,0.28µM*[quencher],8%,9%,1%
O=[N+]([O-])c1ccc(N2CCCCC2)cc1,-8%,-3%,8.9µM*,-19%,-6%
Cc1ccccc1OCC(=O)NCC(=O)N/N=C/c1cccc([N+](=O)[O-])c1,2%,-3%,-12%,-2%,-1%
COc1cc(/C=N/NC(=O)C(Cc2c[nH]c3ccccc23)NC(=O)OCC(C)C)cc([N+](=O)[O-])c1OCc1ccccc1 (configuration not stated),16%,-1%,-17%,u,-2%
Cc1cc(C(=O)COC(=O)c2ccc(N)c([N+](=O)[O-])c2)c(C)n1Cc1ccc2c(c1)OCO2,u,-4%,u,4.5µM*[quencher],1%
CC(C)C1Cc2c(C#N)c(N)sc(=S)c2CO1 (configuration not stated),8%,-3%,20µM*,u,2%
COc1cc(-c2nc3sccn3c2Nc2c(C)cccc2C)ccc1O,22µM*,0.004µM*[quencher],16µM*,u,-5%
O=C1CN(C(=O)CSc2nc(-c3ccccc3)cs2)c2ccccc2N1,7%,1%,-6%,-20%,1%
C/C(=N\Nc1ccc(C#N)cc1[N+](=O)[O-])c1ccc(O)cc1,9%,-9%,u,u,2%
CCN(CC)c1cc2c(cc1F)c(=O)c(S(=O)(=O)c1ccc(OC)cc1)cn2CC,0%,50µM*[quencher],0%,-1%,-25%
O=C(/C=C/c1ccccc1)CC(=O)c1ccccc1O,u,-4%,13µM*,u,-3%
Cc1snc(SCC(=O)c2ccc(F)cc2)c1C#N,8%,-1%,-15%,-17%,0%
COc1ccc(C(c2c(C)[nH]n(C(N)=S)c2=O)C(C#N)C#N)cc1 (configuration not stated),u,-1%,u,-26%,-6%
COc1ccc(C(=O)Nc2ccc3nc(N4CCCCC4)cc(C)c3c2)c(OC)c1,7%,1%,u,u,11%
CCOc1cc(/C=N/NC(=O)C(N)=O)cc(Br)c1O,-4%,-4%,-15%,-3%,-6%
Cc1ccc(C(=O)Nc2ccc3nc(N4CCCCC4)cc(C)c3c2)cc1F,1%,1%,11%,4%,2%
O=C1Nc2ccc([N+](=O)[O-])cc2OC1CCN1CCN(c2ccccc2)CC1 (configuration not stated),1%,0%,10µM*,-23%,-7%
COc1cccc2c1nc(C)c1cc(C)oc12,-1%,-3%,-11%,-7%,-22%
C/C(=N/NC(=O)c1cc(O)c(O)c(O)c1)c1ccc([N+](=O)[O-])cc1,3%,0%,3.5µM*,u,6%
CC(=O)Oc1cc2c3c(c1)/C(=C1/SC(=S)NC1=O)C(=O)N3C(C)(C)C=C2C,u,-6%,7.1µM*,7.1µM*[quencher],3%
CCN1CCN(Cc2c(O)ccc3c(C)c(-c4ccccc4)c(=O)oc23)CC1,-7%,1%,0%,0%,-12%

# High-throughput results deposited in PubChem by National Center for Advancing Translational Sciences (NCATS).
